The values that follow come from PubChem BioAssay (EPA / NIEHS).

A short description of assay [1]: CCTE_Shafer_MEA_dev_per_burst_interspike_interval: CCTE's Neural Network Formation Assay for Burst Interspike Interval, Shafer Lab (AID 2284044).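 Further: mean spike spacing inside bursts as AUC over recordings on days 5 7 9 12.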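 On AC50: potency for a decrease of within-burst interspike interval below DMSO level.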 In a few lines:
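Mean interspike interval within single-electrode bursts, averaged over bursting electrodes, from rat cortical cultures on MEA plates recorded on days 5, 7, 9 and 12. Continuous compound exposure from plating; trapezoidal AUC fitted downward relative to DMSO.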

Assay [2] is described as follows: CCTE_Shafer_MEA_dev_burst_duration_mean: CCTE's Neural Network Formation Assay for Mean Burst Duration, Shafer Lab (AID 2284045). In a few lines:
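Primary rat cortical neurons on 48-well 16-electrode MEA plates, exposed from day 0 with renewal at DIV 5 and 9; spontaneous activity recorded on days 5, 7, 9, 12. Well-mean burst duration across bursting electrodes, collapsed as trapezoidal AUC; DMSO baseline.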

A short description of assay [3]: CCTE_Shafer_MEA_dev_interburst_interval_mean: CCTE's Neural Network Formation Assay for Mean Interburst Interval, Shafer Lab (AID 2284046).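 Further: curve fitted for decrease in interburst interval relative to DMSO.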 In a few lines: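 Primary rat cortical neurons on PEI-coated 48-well MEA plates (laminin added with cells at plating) (16 electrodes/well), exposed from plating day 0 with renewal at DIV 5 and 9. Mean inter-burst interval averaged over bursting electrodes, AUC across days 5, 7, 9, 12; DMSO baseline.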

Assay [4] can be described thus: CCTE_Shafer_MEA_dev_inter_network_spike_interval_mean: CCTE's Neural Network Formation Assay for Mean Inter-network Spike Interval, Shafer Lab (AID 2284047). In a few lines:
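Mean time between consecutive network-spike peaks, recorded extracellularly (adaptive spike detection) on DIV 5, 7, 9 and 12, summarized as trapezoidal AUC. Rat cortical cultures on MEAs dosed continuously days 0–12, re-dosed at feeds; loss-of-signal fit relative to DMSO.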

Assay [5] can be described thus: CCTE_Shafer_MEA_dev_network_spike_number: CCTE's Neural Network Formation Assay for Number of Network Spikes, Shafer Lab (AID 2284048).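 Further: synchronized bursts across electrodes counted on days 5 7 9 12 and integrated as AUC.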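 On AC50: fit as a loss of signal meaning fewer network spikes than DMSO.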 In a few lines: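 Primary rat cortical neurons on PEI/laminin 48-well MEA plates, dosed from plating day 0 for 12 days, renewed at DIV 5 and 9. Network spike counts recorded DIV 5, 7, 9, 12, collapsed as trapezoidal AUC; DMSO baseline.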

The nature of assay [6]: CCTE_Shafer_MEA_dev_network_spike_peak: CCTE's Neural Network Formation Assay for Mean Number of Electrodes in Network Spike, Shafer Lab (AID 2284049).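 On AC50: fitted for loss of signal meaning fewer electrodes in network spikes than DMSO.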 In a few lines:
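Network-spike peak electrode count from recordings on days 5, 7, 9 and 12 was combined as trapezoidal area under the curve. Rat cortical cultures were treated continuously from plating, with compound renewed at each feed (DIV 5, 9); fits versus DMSO.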

The nature of assay [7]: CCTE_Shafer_MEA_dev_spike_duration_mean: CCTE's Neural Network Formation Assay for Mean Spike Duration, Shafer Lab (AID 2284051).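 On AC50: potency for a decrease in mean network spike duration versus DMSO.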 In a few lines: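 Spontaneous activity was recorded on days 5, 7, 9 and 12 from rat cortical cultures grown on microelectrode arrays and dosed continuously from day 0, with media and compound renewed after the DIV 5 and 9 recordings. Network-spike duration was collapsed by area under the curve.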

Assay [8] is described as follows: CCTE_Shafer_MEA_dev_network_spike_duration_std: CCTE's Neural Network Formation Assay for Standard Deviation of Network Spike Duration, Shafer Lab (AID 2284052).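 Further: hits are decreases in network spike duration SD versus DMSO vehicle.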 In a few lines: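 Network spike duration variability was collapsed across recordings on days 5, 7, 9 and 12 by trapezoidal area-under-curve and fitted downward against DMSO. Cultures were rat cortical neurons on PEI-coated MEA plates, dosed continuously from plating, refed with compound DIV 5/9.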

Assay [9] can be described thus: CCTE_Shafer_MEA_dev_per_network_spike_spike_number_mean: CCTE's Neural Network Formation Assay for Mean Number of Spikes in a Network Spike, Shafer Lab (AID 2284053).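 On AC50: fitted as decrease in spikes per network spike relative to DMSO.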 In a few lines: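 Mean spike count within each network spike, taken in a 0.05 s window at its peak, was recorded on days 5, 7, 9 and 12 and integrated as trapezoidal area under the curve. Rat cortical cultures on MEA plates received continuous compound from day 0, refreshed at medium changes on DIV 5 and 9.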

The nature of assay [10]: CCTE_Shafer_MEA_dev_per_network_spike_spike_percent: CCTE's Neural Network Formation Assay for Percent of Spikes in a Network Spike, Shafer Lab (AID 2284054). In a few lines: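 Rat primary cortical neurons were grown on 48-well MEA plates (16 electrodes/well), exposed from plating day 0 through day 12, with treatment renewed on DIV 5 and 9. Percent of spikes within 0.05 s network-spike peaks was measured, summarised as AUC across days 5, 7, 9, 12.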

Assay [11] can be described thus: CCTE_Shafer_MEA_dev_LDH: CCTE's Lactate Dehydrogenase Assay for Cytotoxicity in the Neural Network Formation Assay, Shafer Lab (AID 2284068; active means hit-call score of the fitted dose curve at least 0.9, where 1 is the maximum;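 further: exposure for twelve days from plating with re-dosing on DIV 5 and 9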). In a few lines:
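Primary rat cortical neurons were cultured on PEI-coated MEA plates and exposed from plating through day 12, with compound renewed at medium changes on DIV 5 and 9. LDH activity was read spectrophotometrically; loss of signal versus DMSO indicates reduced viability.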

The nature of assay [12]: CCTE_Shafer_MEA_dev_AB: CCTE's Alamar Blue Assay for Cytotoxicity in the Neural Network Formation Assay, Shafer Lab (AID 2284083; active means hit-call score of the fitted dose curve at least 0.9, where 1 is the maximum;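 further: resazurin reduction fluorescence as viability of cultured neurons; twelve days of exposure from plating with re-dosing on DIV 5 and 9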). In a few lines: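 Resazurin fluorescence, relative to DMSO, gauges viability after twelve days of exposure that began at plating of rat cortical neurons (1.5 x 10^5 cells/well, 48-well MEA); treatment renewed with full medium exchange on DIV 5 and 9.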

Assay [13] can be described thus: CCTE_Shafer_MEA_dev_mutual_information_norm: CCTE's Neural Network Formation Assay for Mutual Information Normalization, Shafer Lab (AID 2284091).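 On AC50: mutual information between electrodes summarised as area under curve across four recording days; potency is for a decrease in mutual information relative to DMSO.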 In a few lines: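 Primary rat cortical neurons on PEI-coated 48-well MEA plates, 1.5 x 10^5 cells/well, exposed from day 0 through day 12 with re-dosing at DIV 5 and 9. Mutual information between electrodes recorded days 5, 7, 9, 12; trapezoidal AUC, loss-of-signal fit versus DMSO.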

Assay [14] is described as follows: CCTE_Shafer_MEA_dev_correlation_coefficient_mean: CCTE's Neural Network Formation Assay for Mean Correlation Coefficient, Shafer Lab (AID 2284093).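 On AC50: well mean pairwise spike train correlation integrated as AUC over recording days 5 to 12; potency fitted for loss of correlation relative to DMSO vehicle wells.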 In a few lines: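 Primary rat cortical neurons on PEI-coated 48-well MEA plates (16 electrodes/well) were exposed from plating day 0 through DIV12, with compound renewed at DIV5 and 9. Pairwise spike correlations were averaged per well; trapezoidal AUC across DIV5, 7, 9, 12.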

Assay [15] has as its system DIO2 (gene 1734). The assay can be described thus: CCTE_GLTED_hDIO2: CCTE's human Deiodinase 2 (DIO2) Inhibition Assay, Great Lakes Toxicology and Ecology Division (GLTED) Lab (AID 2284050; active means hit-call score of the fitted dose curve at least 0.9, where 1 is the maximum). In a few lines: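 In this cell-free test, chemicals are exposed to human deiodinase type 2 for 3 hours. Released iodide is determined spectrophotometrically via the Sandell-Kolthoff method, and signal loss relative to DMSO is fitted.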

The subject of assay [16] is DIO3 (gene 1735). The assay can be described thus: CCTE_GLTED_hDIO3: CCTE's human Deiodinase 3 (DIO3) Inhibition Assay, Great Lakes Toxicology and Ecology Division (GLTED) Lab (AID 2284055; active means hit-call score of the fitted dose curve at least 0.9, where 1 is the maximum). In a few lines: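 Enzyme activity is tracked as iodide release from substrate by recombinant human DIO3 over 3 h with chemical present. A second Sandell-Kolthoff step converts iodide to an absorbance signal, fitted relative to DMSO.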

Assay [17] can be described thus: CCTE_Shafer_MEA_acute_AB: CCTE's Alamar Blue Assay for Cytotoxicity in the Neural Acute Assay, Shafer Lab (AID 2284069; active means hit-call score of the fitted dose curve at least 0.9, where 1 is the maximum;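 further: active compounds lower the viability signal compared with DMSO wells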). In a few lines: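 Resazurin reduction (CellTiter Blue, 1:6 in fresh medium) read at ex 544/em 590 nm marks viability loss relative to DMSO. Cells: primary rat cortical neuron networks on microelectrode arrays, treated after baseline recording at 13 or 15 days in vitro.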

“And” between values parts separate entries of the source, which are not always exact repeats. Equal values may be shown once. Inconclusive results are not listed. Where a structure was tested more than once in an assay, its records may differ in their call. The source made the active and inactive calls. How the source made its calls, unless noted: active means hit-call score of the fitted dose curve at least 0.9, where 1 is the maximum; inactive means score below 0.9.

By AC50 is commonly meant the concentration giving half of the maximal activity seen. As to `COP(=S)(OC)SCN1C(=O)c2ccccc2C1=O`, the AC50 was 11.2 µM (active) in assay [1]; 37.6 µM (active) and 51.5 µM (active) in [6]; 36.7 µM (active) and 23.6 µM (active) in [7]; 31.8 µM (active) in assay [9]; 20.2 µM (active) in assay [10]; 28.9 µM (active) in [11]. For the same compound, the AC50 was 31.7 µM (active) in [12], 22.7 µM (active) in assay [13] and 19 µM (active) in [14]. Also, the compound was classed as inactive in [1], in assay [2], in assay [3], in [4], in assay [5] and in [8]. For the same compound, the compound was called inactive in assay [9], in assay [10], in [11], in assay [12], in assay [13] and in assay [14].

Consider `CCNS(=O)(=O)C(F)(F)C(F)(F)C(F)(F)C(F)(F)C(F)(F)C(F)(F)C(F)(F)C(F)(F)F`, for which the compound was called inactive in assay [1], in assay [2], in [3], in assay [4], in assay [5] and in assay [8]. For the same compound, the compound was classed as inactive in [16]. Moreover, the AC50 in [5] is 2.98 µM (active); in assay [6], 5.46 µM (active) and 1.92 µM (active); in assay [15], 100 µM (active); in assay [7], 15 µM (active) and 4.81 µM (active); in assay [9], 4.54 µM (active) and 2.66 µM (active); in assay [10], 6.71 µM (active) and 4.93 µM (active). Further, the half-maximal activity concentration (AC50) in assay [11] is 8.58 µM (active) and 4.41 µM (active); in assay [12], 15 µM (active) and 7.67 µM (active); in assay [13], 2.98 µM (active) and 2.72 µM (active); in assay [14], 2.98 µM (active) and 4.98 µM (active).

Consider `CCN(CC)N=O`, for which, in [17], the call was inactive.

For the compound `C1=Cc2cccc3cccc1c23`, the call in assay [1], in assay [2], in assay [3], in assay [4], in assay [5] and in assay [6] was inactive. Further, the compound was called inactive in [7], in assay [8], in assay [9], in assay [10], in assay [11] and in assay [12]. Besides, the result in assay [13] and in assay [14] was inactive.

For the compound `COC(=O)Nc1nc2ccccc2[nH]1`, the call in assay [1], in [2], in [3], in [4], in [5] and in [8] was inactive. Moreover, in assay [17], the compound was classed as inactive. Moreover, the AC50 in assay [6] is 12.5 µM (active); in assay [7], 12.5 µM (active); in assay [9] it was 12.5 µM (active); in [10] it was 5.94 µM (active); in assay [11], 12.5 µM (active); in assay [12], 7.64 µM (active). Besides, the figures for the AC50 in assay [13] and in assay [14] were 5.19 µM (active) and 5.11 µM (active), respectively.

As for `CNC(=O)Oc1cccc2c1OC(C)(C)C2`, the compound was classed as inactive in [1], in [2], in assay [3], in [4], in [5] and in assay [8]. The compound was classed as inactive in assay [9], in assay [10], in [11], in assay [12], in assay [13] and in assay [14]. Besides, the concentration at half-maximal activity (AC50) is 10 µM (active) and 49.6 µM (active) in [6]; 10 µM (active) and 49.6 µM (active) in assay [7]; 49.6 µM (active) in assay [9]; 49.6 µM (active) in [11]; 49.6 µM (active) in [12].

Turning to `CCCCCOC(=O)c1ccccc1C(=O)OCCCCC`, in assay [17], the result was inactive.
